Laboratory results from PubChem BioAssay (NCI).
Compounds without any hit were thinned out: in the full panel of roughly 79,000, 15% have a hit. The source made the active and inactive calls. Rule as the data show it: active = growth inhibition above about 70%; inactive = the rest.

What was measured:
[1] = NCI Yeast Anticancer Drug Screen. Data for the rad50 strain (AID 155);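 also: 0% = growth of vehicle-only cultures of the same strain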; conditions: S. cerevisiae rad50 strain growth inhibition; at 50.0 µM; active compounds read high
How it was run: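 Growth of the mutant yeast was measured after compound exposure and referenced to vehicle-treated cultures.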

[2] = NCI Yeast Anticancer Drug Screen. Data for the mec2-1 strain (AID 157); conditions: S. cerevisiae mec2-1 strain, at 50.0 µM, active compounds read high
How it was run: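 Using mec2-1 yeast: add compound, measure growth, express inhibition versus vehicle-treated cultures.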

[3] = NCI Yeast Anticancer Drug Screen. Data for the sgs1 mgt1 strain (AID 161);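 also: 0% = growth of cultures given vehicle only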; conditions: S. cerevisiae sgs1 mgt1 strain, at 50.0 µM, active compounds read high
How it was run: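 Compounds are added to genetically altered yeast, and growth is compared with cultures given vehicle alone to give percent inhibition.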

[4] = NCI Yeast Anticancer Drug Screen. Data for the cln2 rad14 strain (AID 165);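 also: 0% = growth equal to vehicle treated cultures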; conditions: S. cerevisiae cln2 rad14 strain, at 50.0 µM, active compounds read high
How it was run: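 Yeast strain cln2 rad14, bearing defects in cell cycle control and DNA repair, serves as the test system; values reflect growth inhibition compared with vehicle.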

[5] = NCI Yeast Anticancer Drug Screen. Data for the bub3 strain (AID 167); conditions: S. cerevisiae bub3 mutant strain, at 50.0 µM, active compounds read high
How it was run: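 Whole-cell yeast assay. The mutant strain was incubated with compounds, and growth inhibition was determined by comparison with vehicle-treated cells.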

[6] = NCI Yeast Anticancer Drug Screen. Data for the mlh1 rad18 strain (AID 175); conditions: S. cerevisiae mlh1 rad18 strain growth inhibition; at 50.0 µM; active compounds read high
How it was run: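 Steps: expose repair-defective yeast to compound; measure growth; express inhibition against vehicle-treated controls.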

Measured: growth inhibition

C1=CC2C=CC(C=C1)[PH+]2c1ccccc1.C1=CC2C=CC(C=C1)[PH+]2c1ccccc1.[C-]#[O+].[C-]#[O+].[C-]#[O+].[Fe] (stereo unspecified)
inactive: [1] -20.1% | [2] 4.4% | [3] -6.6% | [4] 26.1% | [5] 10.6% | [6] -4.85%

CCOP(=O)(OCC)Oc1ccc(SC)cc1
inactive: [1] -7.85% | [2] -14.3% | [3] -9.65% | [4] -14.9% | [5] 12.9% | [6] -14.8%

CC[N+](CC)(CC)CC.N#CC(C#N)=C([SH2+])[SH2+].N#CC(C#N)=C([SH2+])[SH2+].[Co+2]
active: [1] 95.3% | [2] 95.8% | [4] 94.5% | [5] 98.9% | [6] 98.7%
inactive: [3] 56%

O=C(O)c1ccccc1/C=N\NC(=S)NC1CN2CCC1CC2 (stereo unspecified)
inactive: [1] 9.45% | [2] 6.25% | [3] 6.85% | [4] -0.5% | [5] 34.6% | [6] -18.6%

C=[CH][Pb]([CH]=C)([CH]=C)[O]C(C)=O
active: [1] 97.2% | [2] 98% | [3] 97.9% | [4] 98.8% | [5] 98.2% | [6] 99%

Clc1cccc2ccccc12
inactive: [1] 7.8% | [2] -12.2% | [3] 0.1% | [4] 14.1% | [5] 3.4% | [6] 16.1%

CCCCCCCCCCCCCCCC(=O)OCC(C[As](=O)(O)O)OC(=O)CCCCCCCCCCCCCCC (stereo unspecified)
inactive: [1] 26.1% | [2] 5.9% | [3] -15.1% | [4] 9.5% | [5] -0.15% | [6] 13.5%

O=C(O)C1C2Cc3ccccc3C1c1ccccc12 (stereo unspecified)
inactive: [1] -1.6% | [2] -7.55% | [3] 0.95% | [4] 0.6% | [5] -13.7% | [6] -10%

O=c1cc(N2CCNCC2)nc2ccccn12
inactive: [1] 2.9% | [2] 4.4% | [3] 4.95% | [4] 1.4% | [5] 6.95% | [6] 6.35%

CCCc1c(C#N)c(S)[nH]c(=S)c1C#N
inactive: [1] 33.4% | [2] 20.4% | [3] 13.6% | [4] -5.65% | [5] 4.55% | [6] 16.2%

CCCCCCP(=O)(O)O.[Zn+2]
inactive: [1] -33.9% | [2] -21.8% | [3] -9.65% | [4] -9.9% | [5] -35.1% | [6] -8.75%

O=P(CCP(=O)(c1ccccc1)c1ccccc1)(c1ccccc1)c1ccccc1
inactive: [1] -17.6% | [2] -23.1% | [3] -0.5% | [4] 26.2% | [5] 3.2% | [6] 3.75%

c1ccc(NC2CCN(C3(c4ccccc4)CCCCC3)CC2)cc1
inactive: [1] -17.9% | [2] -6.8% | [3] -6.85% | [4] -45.6% | [5] -1.75% | [6] -8.1%

CCOC(=O)C1C2(C)NC(=O)C1(Cc1ccccc1)c1cc(C)c(C)cc1O2 (stereo unspecified)
inactive: [1] -0.75% | [2] 16.5% | [3] -11.8% | [4] -6.15% | [5] -3.3% | [6] 3.45%

O=C(O)CC(=O)O.[NH-]C1CCCCC1[NH-].[Pt+2] (stereo unspecified)
inactive: [1] 23.7% | [2] 4.35% | [3] 21.4% | [4] 30.4% | [5] 21.4% | [6] 13.8%

CC(Cl)CNC1CCCCC1 (stereo unspecified)
inactive: [1] 6% | [2] -3.5% | [3] -8.95% | [4] -10.6% | [5] -0.95% | [6] -0.9%

CCC(C)OC(=O)Nc1cccc(OC(=O)NC)c1 (stereo unspecified)
inactive: [1] 4.75% | [2] -22.6% | [3] -2.1% | [4] -2.15% | [5] -1.6% | [6] -0.3%

Nc1ccc2c(c1)Cc1cc(N)ccc1-2
inactive: [1] 60.2% | [2] 15.3% | [3] 57% | [4] -3.75% | [5] 37% | [6] 12.1%

CN(CCC(=O)O)C1=Nc2ccc(Cl)cc2C(c2ccccc2)=[N+]([O-])C1
inactive: [1] 1.75% | [2] 6.15% | [3] -14.2% | [4] -1.4% | [5] 16.2% | [6] 6.85%

CCCC1(C(C)C)C(=O)NC(=S)NC1=O
inactive: [1] 10.7% | [2] -7.2% | [3] -1.9% | [4] 6.55% | [5] -10.6% | [6] -24.1%

Cc1ccc(C)c(OP(=O)(Oc2cc(C)ccc2C)Oc2cc(C)ccc2C)c1
inactive: [1] -29.8% | [2] -42.5% | [3] -15.6% | [4] 8.85% | [5] -18% | [6] -36.9%

C=C1CCN2CC[C@@H](OC(=O)/C(C)=C\C)[C@@H]12
inactive: [1] 1.65% | [2] 1.3% | [3] 7.1% | [4] -1.9% | [5] 12.9% | [6] -22.1%

SCc1ccccc1.[Cu+2]
inactive: [1] -1.4% | [2] -15.9% | [3] -0.45% | [4] -35.1% | [5] -50.7% | [6] -2.75%

C[C@]12CC[C@H]3[C@@H](CC[C@]4(O)C[C@@H](O)CC[C@]34CO)[C@@]1(O)CC[C@@H]2C1=CC(=O)OC1
inactive: [1] -6.1% | [2] -23.1% | [3] -17.6% | [4] 0.45% | [5] 1.35% | [6] -16.9%

NC1CC=C(COC(=O)C(O)(c2ccccc2)C2CC2)CC1 (stereo unspecified)
inactive: [1] -12.9% | [2] -14.7% | [3] -23.6% | [4] 3.65% | [5] -7.4% | [6] -31.4%

Cc1ccc(-n2c(=O)[nH]c3ccccc3c2=O)cc1[N+](=O)[O-]
inactive: [1] 12.9% | [2] 12.3% | [3] 33% | [4] 23.2% | [5] 35.4% | [6] 26.6%

Clc1ccc(C(c2ccccc2Cl)C(Cl)(Cl)Cl)cc1 (stereo unspecified)
inactive: [1] -24.6% | [2] -7.8% | [3] 1.8% | [4] -44.6% | [5] 47.5% | [6] 12.2%

Nc1cc(Cl)ccc1Cl
inactive: [1] 1.1% | [2] -11.3% | [3] -19.2% | [4] -24.9% | [5] 1.15% | [6] -11.8%

[C-]#[O+].[C-]#[O+].[C-]#[O+].[C-]#[O+].[C-]#[O+].[CH3][Sn]([Cl])[c]1ccccc1.[Mn]
active: [1] 91.5% | [2] 96.5% | [3] 89.7% | [4] 88.6% | [5] 96% | [6] 92.5%

CCOC(=O)N(NC(=O)c1ccc(N(CCCl)CCCl)cc1)C(C)=O
inactive: [1] 6.2% | [2] 8.95% | [3] 3.15% | [4] -15.5% | [5] 5.65% | [6] 30.9%

Cc1cc(C)c(CCl)cc1CCl
inactive: [1] 16.2% | [2] -5.75% | [3] 26.4% | [4] -7% | [5] -7.15% | [6] 27.8%

Oc1ccc(C(c2cc3c(cc2O)OCO3)N2CCNCC2)cc1 (stereo unspecified)
inactive: [1] 21.8% | [2] 25.7% | [3] 25.9% | [4] -22.2% | [5] 18.5% | [6] 31.7%

OCCN1CCN(c2cccc(Cl)c2)CC1
inactive: [1] -7.5% | [2] -12.7% | [3] -34.6% | [4] -11.1% | [5] -8.05% | [6] -4.8%

CC12CCC3C(CC(N4CC4)C4(O)CC(O)CCC34C)C1CCC2=O (stereo unspecified)
inactive: [1] 15.6% | [2] -10.2% | [3] -3.85% | [4] 14.8% | [5] -8% | [6] -8%

CCC1(O)CC(OC2CC(N(C)C)C(OC3CC(O)C(OC4CCC(=O)C(C)O4)C(C)O3)C(C)O2)c2c(cc3c(c2O)C(=O)c2c(O)ccc(O)c2C3=O)C1C(=O)OC (stereo unspecified)
active: [1] 88.8% | [2] 90.9% | [3] 90.5% | [4] 88.4% | [5] 90% | [6] 89%

CC(C)(C(=O)c1ccccc1)N1CC1
inactive: [1] -0.65% | [2] 2.8% | [3] -4.75% | [4] -10.6% | [5] -23.6% | [6] -8.25%

C1=C[N-]c2c3c(ccc2=C1)=CC=C[N-]3.C1=C[N-]c2c3c(ccc2=C1)=CC=C[N-]3.C1=C[N-]c2c3c(ccc2=C1)=CC=C[N-]3.[Co+3].[O-][Cl+3]([O-])([O-])O
inactive: [1] -8.95% | [2] -16.4% | [3] -22.8% | [4] -26.1% | [5] -1.15% | [6] 8.2%

c1cc[n+]2c(c1)-c1cccc[n+]1CC2
inactive: [1] 65.8% | [2] 11% | [3] 52.7% | [4] 26% | [5] 19.3% | [6] 53.1%

CC(C)(C)Nc1ccccc1.[C-]#[O+].[C-]#[O+].[C-]#[O+].[Cr]
inactive: [1] -7.75% | [2] -2.3% | [3] -0.55% | [4] 10.3% | [5] 28.4% | [6] 6.3%

O=C(Nc1c(O)[nH]c(=S)[nH]c1=O)c1ccccn1
inactive: [1] 6.95% | [2] -14.7% | [3] -3.75% | [4] 1.7% | [5] -8.3% | [6] -8.3%

O=C1CCCN1CC#CCN1C[C@@H]2C3CCC(C3)[C@@H]2C1
inactive: [1] -2.8% | [2] -8.5% | [3] 6.25% | [4] 29.4% | [5] 17% | [6] 27.6%
